# aSyn rescue – inhibitors of alpha-synuclein toxicity in yeast; Yeast expressing alpha-synuclein, growth rescue, BacTiter-Glo, 24 h; Potency, µM (top dose mostly 46.1 µM), inactives show top-dose growth rescue (activation), actives largely listed as activators; hit rate 0.14% among 370,000; AID 652106; also: % of control where 0% means no effect; nearly all actives have a fitted effect of over 65% in size
#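 Screening used galactose-induced yeast with toxic alpha-synuclein levels, exposed to compound for 24 hr at 30 deg C. Cell growth, read with BacTiter-Glo luminescence, gave the measured signal.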
# Mito fusion act – blocks mitochondrial division or promotes mitochondrial fusion; S. cerevisiae fusion-defective mutant growth rescue, CellTiterGlo 48 h; Potency, µM (highest dose often 46.1 µM), without a hit: at the highest dose growth rescue (activation), usual class: activators; hit rate 0.23% among 320,000; AID 485298; also: % of control where 0% means no effect; nearly all actives have a fitted effect of over 45% in size
#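 Read-out: ATP-based luminescence (CellTiterGlo, 10 min ambient) reporting growth of fusion-defective ts yeast after 48 hours at 37C on glycerol/ethanol YPEG medium in the presence of compound.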
# Abeta rescue – A-beta toxicity reversal in yeast. yeast expressing A-beta42, growth rescue, OD600, 48 h; response scale: 0% DMSO, 100% iron-clioquinol control. Potency, µM (top dose mostly 46.1 µM), most hits filed as activators. hit rate 0.063% among 410,000. AID 1347071; also: nearly all actives have a fitted effect of over 55% in size
#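 Growth rescue measured by 600 nm absorbance after 48 h yeast culture at 30 C with compound. Values normalized between DMSO and an equimolar ferric chloride plus clioquinol control.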
# AT treatment – potential ataxia-telangiectasia treatments restoring KAP-1 phosphorylation; Potency, µM (titrated, usually from 57.5 µM), inactives show top-dose activation, hits mostly activators; F2112 A-T fibroblasts, KAP-1 phosphorylation AlphaLISA; neocarzinostatin DNA damage 30 min before lysis; hit rate 0.19% among 320,000; also: % of control where 0% means no effect; nearly all actives have a fitted effect of over 45% in size
#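 hTERT-immortalized A-T patient fibroblasts (F2112), 500 cells/well in OPTI-MEM, 1% FBS, got compounds for 60 min, then NCS for 30 min at 37C. Lysates were then assayed for phospho-KAP-1 by AlphaLISA (anti-pKAP1 donor, anti-KAP1 acceptor beads), 6 hr at 25C.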
# TDP43 rescue – rescues yeast growth from TDP-43 toxicity; Potency, µM (doses to about 46.1 µM), inactives show top-dose growth rescue (activation), usual class: activators; hit rate 1.8% among 410,000; AID 652104; TDP-43 expressing yeast growth rescue, BacTiter-Glo, 24 h; also: % of control where 0% means no effect; nearly all actives have a fitted effect of over 50% in size
#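 Growth rescue of TDP-43-toxic yeast measured as ATP luminescence (BacTiter-Glo). Cells grown to mid-log in raffinose, induced in galactose at OD600=0.02, exposed to compound 24 hr at 30 deg C.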
# Glioma ERSR ind – inducers of ER stress response in human glioma cells. U87-MG GRP78 promoter luciferase reporter, 16 h. Potency, µM, without a hit: at the top dose activation, hits mostly activators. hit rate 0.02% among 420,000. AID 602332; also: series mostly up to about 76 µM; % of control where 0% means no effect; nearly all actives have a fitted effect of over 35% in size
#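 Stably transfected U87-MG human glioma cells carrying a GRP78-based luminescent sensor were seeded at 1000 cells/well, pin-dosed with compounds and incubated 16 h. Luciferase reagent was then added, and end-point luminescence was read after 10 min at room temperature.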
# * hit, by the source's call; i = inactive; ? = inconclusive; . = no result given; [ ] = dose if it differs, or a comment. In the library only some 2.1% were active in any assay of this set; here they are far more common. Calls follow the shape of the dose curve; as a rule, active = well fitted curve in the direction sought with a large enough effect; inconclusive = small, poorly fitted or top-dose-only effect, or another doubt; inactive = no such curve, though single readings can be large; an effect the other way counts as inactive or inconclusive. Potency is read from the fitted curve at half-maximal effect.
SMILES,aSyn rescue,Mito fusion act,Abeta rescue,AT treatment,TDP43 rescue,Glioma ERSR ind
COc1ccc(C(C)=O)cc1COC(=O)C1CCN(C(=O)c2ccc(Cl)cc2)CC1,1%[1.84 µM],.,i,2%,20µM*,-2%
COC(=O)C1CCN(Cc2ccc3c(c2)CN(C(=O)c2cc4cc(F)ccc4[nH]2)CCO3)CC1,.,.,.,.,.,-1%
Cc1cc(C)c(NC(=O)c2cc3c(=O)n4ccccc4nc3n2C)c(C)c1,.,.,i,.,35µM*,1%
CCn1c(C(=O)N2CCC(C(=O)N3CCN(c4ccc(OC)cc4)CC3)CC2)cc2sccc21,.,.,i,.,22µM*,-3%
CC(=O)Nc1ccc(C2=NN(c3ccccc3)C(c3cccs3)C2)cc1 (stereo unspecified),3%,3%,i,25µM*,-15%,6%
C/C(=N/NC(=O)c1ccncc1)c1cc2ccc(O)cc2oc1=O,-1%,1%,i,0%,4%,3%
O=C(Cn1c(-c2cccs2)cc2ccccc21)NCCCN1CCN(c2ccc(F)cc2)CC1,.,.,i,.,2%,-2%
COc1ccc2ccccc2c1CN1CCc2nnc(CNC(=O)c3cccc(F)c3)n2CC1,.,.,.,.,.,-7%
CN(C(=O)Cc1c(C(=O)O)n(C)c2ccccc12)c1ccc(Cl)cc1,3%,-2%,i,-11%,-23%,-4%
COc1cc2nc(CC(O)c3nc4cc(OC)c(OC)cc4[nH]3)[nH]c2cc1OC (stereo unspecified),.,.,.,.,.,-3%
Cc1cc(=O)c(C(=O)NCCCc2ccncc2)c2n1-c1ccccc1SC(c1cccs1)C2 (stereo unspecified),.,.,.,.,.,-4%
O=C(NCc1ccc(C(F)(F)F)cc1)c1cccc2c(-c3cccnc3)coc12,12%,.,i,.,13µM*,-3%
Cc1nc(S(=O)(=O)NC2CCCCC2)c(C#N)c(C)c1Cl,17%,5%,i,-3%,?,2%
COc1cccc(C(C)(O)c2nc(/C=C/c3ccccc3)cs2)c1 (stereo unspecified),?,.,i,.,25µM*,0%
Cc1nn(C(C)C(=O)c2cccc(Cl)c2)c(C)c1[N+](=O)[O-] (stereo unspecified),9%,0%,i,1%,14%,-5%
CCOC(=O)c1ccc(NC(=S)N2CCSC2c2ccc(OC)cc2)cc1 (stereo unspecified),-3%,4%,i,-4%,1%,5%
COc1ccc(CCNC[C@H](O)COc2cccc(C)c2)cc1OC,.,.,.,.,.,-3%
COc1ccc(C2(C(=O)NCC3Cc4cccc(-c5cccnc5)c4O3)CCCC2)cc1 (stereo unspecified),.,.,.,.,.,-6%
CC1(Cc2ccccc2Cl)C(=O)Nc2c(Cl)ccc(Cl)c21 (stereo unspecified),13µM*,.,i,.,32µM*,5%
N/C(Cc1ccc(Cl)cc1)=N\OC(=O)c1ccc2ccccc2c1,-58%,-24%,i,18%,6.3µM*,-2%
COc1ccc(-c2noc(CSc3nc4ccccc4[nH]3)n2)cc1,.,.,i,.,11µM*,-1%
O=C(CSc1ncc(-c2ccccc2)[nH]1)Nc1ccc(Cl)cc1,.,.,i,.,22µM*,4%
COc1ccc2c(c1)-c1nc(-n3ncc(C(=O)NCc4cccnc4)c3C3CC3)ncc1CC2,.,.,.,.,.,-5%
O=C(O)c1cc(O)ccc1N=Nc1ccccc1,0%,13%,i,-7%,-9%,28µM*
S=C(NCc1ccco1)N/N=C/c1ccc(Cl)cc1,2%,5%,i,0%,22µM*,2%
SMILES,aSyn rescue,Mito fusion act,Abeta rescue,AT treatment,TDP43 rescue,Glioma ERSR ind
Cc1nc2cc(Cl)c(Cl)cc2n1-c1ccccn1,-3%,0%,i,-2%,13µM*,1%
CSc1ccccc1C(=O)NC1CCCN(c2ccc(C(F)(F)F)cn2)C1 (stereo unspecified),-1%,8%,22µM*,6%,?,4%
O=C(c1ccoc1)N1CCN(c2cc(-c3cccnc3)nc3cc(-c4cccc(Cl)c4)nn23)CC1,-1%,.,i,.,7.9µM*,-7%
CCC1CCc2sc(C(=O)O)cc2C1 (stereo unspecified),18%,0%,i,4%,14µM*,-4%
CN(C)S(=O)(=O)Oc1ccsc1C(=O)Nc1ccccc1Cl,10%,1%,i,16%,44%,-1%
COc1ccc(C2CC(=O)N(Cc3ccc(F)cc3)c3ccccc3S2)cc1 (stereo unspecified),11%,.,i,.,16µM*,-3%
COc1cc(=O)n2c(c1C(=O)NCc1nccs1)CCN(Cc1ccccc1F)CC2,.,.,.,.,.,2%
COc1ccc(C(C)(O)c2nc(-c3cnc4ccccc4c3)cs2)cc1 (stereo unspecified),?,.,i,.,35µM*,-1%
COCCNC(=O)c1nn(-c2ccc(C)cc2)c(=O)n(C)c1=O,.,.,i,.,25%[9.22 µM],-5%
CC1CCCCC1NC(=S)NC(=O)c1cccs1 (stereo unspecified),-5%,22%,10µM*,6%,27%,4%
OC(CC#CCN1CCCC1)(c1ccccc1)c1ccccc1,0%,-6%,i,-12%,-7%,-3%
c1ccc(-c2n[nH]c3c2oc2ccccc23)cc1,.,.,.,.,.,0%
O=C(Nc1ccc(Nc2ccccc2)cc1)c1c(Cl)cccc1Cl,-23%,.,i,.,11µM*,0%
Cc1cccc2cc(CN(CC3CCCO3)C(=O)C3CC3)c(N(C)C)nc12 (stereo unspecified),.,.,.,.,.,-3%
COc1ccc(CNC(=O)c2cccc(N3CCCS3(=O)=O)c2)cc1OC,.,.,i,.,15%,-1%
COc1cc(=O)n2c(c1C(=O)N(C)Cc1cscn1)CCN(C(=O)c1cccc(C)c1C)CC2,.,.,.,.,.,5%
CC(=O)N1N=C(c2ccc(Br)cc2)CC1c1cn(C)c2ccccc12 (stereo unspecified),?,24%,i,13%,25µM*,-2%
Cc1ccc(CSC2=Nc3ccccc3C3=NC(CCC(=O)NCCc4ccccc4)C(=O)N23)cc1 (stereo unspecified),.,.,i,.,32µM*,-2%
COc1ccc(N2CCN(C(=O)c3cc(NC(C)=O)c4c(c3)ncn4CCc3ccccn3)CC2)cc1,.,.,.,.,.,1%
COc1ccc(-c2nc3ccc(Br)cn3c2Cc2ccccc2)cc1OC,-1%,.,i,.,15%,-2%
CN1CCN(CC#CCC(O)(c2ccccc2)c2ccccc2)CC1,-4%,-3%,i,40µM*,-13%,-1%

# Assay outcomes: PubChem BioAssay, National Center for Advancing Translational Sciences (NCATS)
